# From PubChem
# A selection: hits, their analogues and other compounds. The true share with any hit is near 3.2%.
# Y pestis TopoI: blocks Yersinia pestis topoisomerase I activity | Y. pestis Topo-I cleavage product accumulation, plate reader | activity, % at 10 µM | hit rate 0.064% among 360,000 | AID 504884; in the data active = activity above about 50%, passing the limit was not always enough
# GDH-TPI counter: GDH-TPI coupled enzyme inhibition counter-screen. GDH-TPI coupled enzyme counterscreen, NADH absorbance. inhibition, % at 4.8 µM. hit rate 1.2% among 360,000; in the data active = inhibition above about 30%;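 note: 0% = DMSO wells and 100% = wells lacking the enzyme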
# PrPC surface inh: inhibitors of human cell surface prion protein PrPC | P04156 | TR-FRET read-out | inhibition, % at 13.8 µM | hit rate 0.43% among 370,000; in the data active = inhibition above about 24%; note: 0% = median of the test wells and 100% = reference compound wells
# FBA Mtb inh: inhibitors of M. tuberculosis fructose-bisphosphate aldolase. inhibition, % at 1 µM. purified M. tuberculosis FBA, fluorescence read-out. hit rate 2.3% among 360,000. P9WQA3; in the data active = inhibition above about 27%;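 note: 0% = vehicle and 100% = reference inhibitor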
# Target sequence (P9WQA3 whole entry, looked up): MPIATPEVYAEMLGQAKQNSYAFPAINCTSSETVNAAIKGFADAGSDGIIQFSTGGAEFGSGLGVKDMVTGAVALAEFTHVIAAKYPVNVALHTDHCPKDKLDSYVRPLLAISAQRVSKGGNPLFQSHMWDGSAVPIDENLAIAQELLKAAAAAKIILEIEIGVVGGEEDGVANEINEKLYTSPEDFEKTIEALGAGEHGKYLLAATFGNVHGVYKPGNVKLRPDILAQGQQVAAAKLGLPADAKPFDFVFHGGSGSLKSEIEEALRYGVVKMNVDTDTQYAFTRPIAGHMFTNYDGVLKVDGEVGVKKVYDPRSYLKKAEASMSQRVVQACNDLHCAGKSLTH
# TcdB GH inh: TcdB glycohydrolase inhibition; hit rate 0.24% among 350,000; inhibition, % at 9.99 µM; AID 652162; TcdB glycohydrolase enzymatic assay, plate reader; P18177; in the data active = inhibition above about 10%
# Active calls of the source: *; · = no result shown; + = active, no number.
SMILES,Y pestis TopoI,GDH-TPI counter,PrPC surface inh,FBA Mtb inh,TcdB GH inh
COc1ccc(-c2cc(=O)c3c(OC)c(OC)c(OC)c(OC)c3o2)cc1OC,12,32*,0,7,3
COc1ccc(NC(=O)N(C)C[C@H]2OCCCC[C@@H](C)Oc3ccc(NC(=O)CCC(F)(F)F)cc3C(=O)N([C@@H](C)CO)C[C@H]2C)cc1,·,·,·,·,-1
Cc1ccc2oc(-c3ccco3)cc(=O)c2c1,5,31*,-1,123*,-1
CC(=O)c1cccc(NC(=O)CCc2nnc3ccc(NCc4ccc5c(c4)OCO5)nn23)c1,73*,-1,-1,5,0
Cc1ccc(-c2cn3cccnc3n2)cc1NC(=O)c1c(-c2ccccc2Cl)noc1C,25,16,-1,+,·
CC(Oc1cccc(Cl)c1)C(=O)Nc1cc(S(=O)(=O)N2CCOCC2)ccc1N1CCCCC1 (stereo unspecified),71*,1,4,-2,1
O=C(CNS(=O)(=O)c1cccs1)N1CCN(c2ccccn2)CC1,1,8,-3,87*,·
COc1ccc(/C=N/NC(=O)C(=O)Nc2ccccn2)cc1OC,9,43*,4,-2,·
COc1cc(/C=N/N=C(\N)c2nonc2N)cc(OC)c1O,-5,36*,-7,-2,-48
Fc1cccc(CCN2C(=S)NC[C@@H]2CC2CCCCC2)c1,52*,-8,8,1,-6
C[C@H](NC(=O)C[C@H]1CC[C@H]2[C@@H](COC[C@H](O)CN2C(=O)Nc2ccccc2)O1)c1ccccc1,·,·,·,·,-4
O=c1cc(-c2ccc3c(c2)OCO3)oc2ccccc12,2,39*,5,22,2
COc1cc(NC(=O)CCCOc2ccc(Cl)cc2Cl)c(C(=O)O)cc1OC,5,13,-4,1,-1
COCCn1c(=O)[nH]c(=O)c2c(C(F)(F)F)cc(-c3cccs3)nc21,8,14,-1,+,·
CO[C@@H]1CN(C)C(=O)c2ccc(NS(C)(=O)=O)cc2OC[C@H](C)N(C(=O)C2CCC2)C[C@H]1C,·,·,·,·,0
O=C1NC(c2ccc(Cl)cc2)Nc2ccccc21 (stereo unspecified),-3,-4,-5,8,0
CN1CCc2c(sc3c2c(=O)n(-c2cccc(Cl)c2)c2nncn32)C1,2,0,-7,6,·
O=C(N/N=C/c1cccs1)c1c[nH]c2ccccc12,-9,38*,3,1,·
COc1cc(/C=C/C(=O)N2CCC=CC2=O)cc(OC)c1OC,0,35*,2,3,2
CC[C@H](C)[C@H]1CNC(=S)N1CC1CCN(CCCC2CCCC2)CC1,8,5,-8,-1,13*
Cc1cccn2c(=O)c(/C=C(\C#N)C(=O)NC3CCS(=O)(=O)C3)c(N3CCC(C(N)=O)CC3)nc12 (stereo unspecified),3,0,-5,192*,1
COc1ccc(CC(=O)N/N=C/c2cc(Br)cs2)cc1OC,15,5,2,3,-7
O=C(N/N=C/c1ccc(N2CCOCC2)s1)c1ccc(O)cc1,-14,34*,-4,1,-3
CC(C)c1nc(Cl)c(C#N)c2c1COC(C)(C)C2,4,5,2,1,0
CCN(CC)C(=O)CSc1nc(C)cc(-c2cccs2)c1C#N,16,3,0,3,·
SMILES,Y pestis TopoI,GDH-TPI counter,PrPC surface inh,FBA Mtb inh,TcdB GH inh
CO[C@@H]1CN(C)C(=O)c2cc(NC(C)=O)ccc2OC[C@H](C)N(Cc2nccs2)C[C@@H]1C,·,·,·,·,-1
Nc1c(S(=O)(=O)c2cccs2)c2nc3ccccc3nc2n1Cc1cccs1,3,13,2,119*,·
CC(C)CC(=O)Nc1ccc(-c2cn3cccnc3n2)cc1,7,24,-5,+,2
C[C@H]1CN([C@@H](C)CO)C(=O)c2cccc(NS(=O)(=O)c3ccc(Cl)cc3)c2O[C@@H]1CN(C)C(=O)Nc1ccc2c(c1)OCO2,·,·,·,·,1
CCCCC1=CC2=C(c3ccco3)C(=O)C(C)(OC(=O)c3ccc(OC)cc3)C(=O)C2=CN1Cc1ccccc1 (stereo unspecified),2,6,31*,5,1
COc1ccccc1NC(=O)N(C)C[C@@H]1Oc2cc(Br)ccc2S(=O)(=O)N([C@@H](C)CO)C[C@H]1C,·,·,·,·,2
COC(=O)c1cnn(-c2ccc(F)cc2F)c1/C=N/NC(=S)Nc1ccccc1,·,·,0,·,·
O=C(COc1c(Br)cc(Br)c2cccnc12)N1CCc2ccccc2C1,57*,-1,·,1,2
COc1ccc(N2C(=O)NC3CC2(C)Oc2ccc(Cl)cc23)cc1OC (stereo unspecified),6,-9,3,15,·
COc1cc(/C=N/Nc2ccnc(=O)[nH]2)ccc1O,3,30,-9,0,-55
Clc1ccc2c(c1)[C@H]1OCC[C@H]1[C@@H](c1ccco1)N2,3,6,-6,38*,4
COc1cccc(-c2ccc3c(c2)[C@@H]2[C@@H](CCN2C(=O)c2cccc(F)c2)[C@@H](CO)N3)c1,·,·,·,·,0
N#Cc1ccc(OCC(O)CN2CCN(CC(O)COc3ccc(C#N)cc3)CC2)cc1 (stereo unspecified),0,5,-9,-1,0
CCN(CC)CCCNC(=O)c1cc2c(=O)n(C)c3ccccc3c2n1C,-9,17,2,20,0
Cn1c(=O)c(Cc2ccccc2)c(O)c2ccccc21,3,9,3,26,-16
Oc1ccc(-c2nc3ccccn3c2NCc2ccc3c(c2)OCO3)cc1,-2,13,-1,22,·
Cc1nc(N2CCN(C)CC2)c2sc(=S)n(-c3ccccc3)c2n1,5,38*,1,2,1
Cc1cc(C)n2cc(CSc3ccccn3)nc2n1,4,-4,-2,10,0
C[C@@H]1CCCCO[C@@H](CN(C)C(=O)CCCN(C)C)[C@H](C)CN([C@H](C)CO)C(=O)c2cc(NC(=O)CCC(F)(F)F)ccc2O1,·,·,·,·,-1
Nc1c(Cl)ncnc1N/N=C/c1ccc(O)cc1,-1,42*,-24,2,2
CCOc1ccc2oc(-c3ccccc3)c(C(=O)O)c2c1,2,6,4,+,·
Cc1[nH]c2ccccc2c1/C=N/NC(=O)c1cc(C(C)C)[nH]n1,5,47*,-1,2,2
COc1cc(C(C#N)N2CCCCC2)ccc1O (stereo unspecified),-2,34*,7,-2,·
CCCN1CCN(CCCNC(=O)c2cc3c(s2)-c2c(C)cccc2OC3)CC1,-4,21,-24,+,1
O=c1c2[nH]c3ccc(F)cc3c2ncn1Cc1ccncc1,-4,23,5,12,0
CC(=O)c1ccc(N2CCN(C(=O)CCCn3c(=O)[nH]c4ccsc4c3=O)CC2)cc1,15,30,-6,1,2
CCN(C[C@@H]1N[C@H](CO)[C@@H]1c1ccccc1)C(=O)c1ccccc1,·,·,·,·,-2
CCCc1cc(=O)oc2c(CNc3ccc(OCC)cc3)c(O)ccc12,0,9,1,165*,2
COc1ccc(/C=C2\SC(=O)N(CC(=O)N(C)C3CCS(=O)(=O)C3)C2=O)cc1 (stereo unspecified),-1,34*,-2,4,1
